The nature of this test: blockers of bacterial quorum-sensing reporter fluorescence – flow cytometry, SAR analogs, SAR follow-up (AID 1014).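 Also: Staphylococcus aureus RN6390 with RNAIII-GFP reporter stimulated by AIP; bacteria incubated with compound for 3 hours at 37 °C.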 The settings on record: at 20 µM, stronger effect = higher value; inhibition of percent positive cells: measured here: percent reporter-positive cells.

SMILES strings stand for the structures. Activity calls are given as the source filed them. Rule as the data show it: active = inhibition of mean fluorescence above about 33%; inactive = the rest.

With `O=C(NCC(c1cccnc1)N1CCN(c2ccc(F)cc2)CC1)c1cccc(Cl)c1` (stereo not given), the inhibition of mean fluorescence is -11.7% (inactive) and the inhibition of percent positive cells was -0.1%.

For the compound `O=C(NCCN1CCN(c2ccccc2)CC1)c1ccccc1F`, the inhibition of mean fluorescence is -12.3% (inactive) and the inhibition of percent positive cells is -1.5%.

Take `Cc1cccc(Nc2nc3c(S(=O)(=O)c4ccccc4)nnn3c3ccccc23)c1`: the inhibition of mean fluorescence was 3.1% (inactive) and the inhibition of percent positive cells was 0.2%.

Consider `COC(=O)c1c(C)oc2cc(Br)c(O)cc12`, for which the inhibition of mean fluorescence is -18% (inactive) and the inhibition of percent positive cells is -1%.

As for `CC(C)c1ccc(NC(=O)C(c2cc3c(cc2[N+](=O)[O-])OCO3)N2CCC(Cc3ccccc3)CC2)cc1` (stereo not given), the inhibition of mean fluorescence is -12% (inactive) and the inhibition of percent positive cells was -0.4%.

Consider `Cc1ccc(S(=O)(=O)c2nnn3c2nc(Nc2ccc(Oc4ccccc4)cc2)c2cc(Cl)ccc23)cc1`, for which the inhibition of mean fluorescence was -19.1% (inactive) and the inhibition of percent positive cells is -0.5%.

Regarding `CCOC(=O)C1=C(c2ccccc2)NC(SCC(=O)Nc2sc3c(c2C(=O)OCC)CCCC3)=C(C#N)C1c1ccco1` (stereo not given), the inhibition of mean fluorescence is -27.4% (inactive) and the inhibition of percent positive cells is 0.1%.

Regarding `Cc1c(Nc2c(C(=O)O)cc([N+](=O)[O-])cc2[N+](=O)[O-])c(=O)n(-c2ccccc2)n1C`, the inhibition of mean fluorescence was -3.7% (inactive) and the inhibition of percent positive cells was -0.4%.

`O=C(Nc1ccc2c(c1)OCO2)C(c1ccccc1)N1CCC(Cc2ccccc2)CC1` (stereo not given): the inhibition of mean fluorescence is 63% (active) and the inhibition of percent positive cells amounted to 4.2%.

With `Cc1ccc(S(=O)(=O)c2nnn3c2nc(Nc2ccc(Oc4ccccc4)cc2)c2ccccc23)cc1`, the inhibition of mean fluorescence was -5% (inactive) and the inhibition of percent positive cells was 0%.

With `O=C(NCC(c1cccnc1)N1CCN(c2ccccc2F)CC1)c1ccco1` (stereo not given), the inhibition of mean fluorescence was -27.7% (inactive) and the inhibition of percent positive cells was -1.9%.

`O=C(NCC(c1cccnc1)N1CCN(c2ccccc2)CC1)c1ccc(F)cc1` (stereo not given): the inhibition of mean fluorescence is -24.9% (inactive) and the inhibition of percent positive cells is -0.8%.

On to `O=C(NCC(c1cccnc1)N1CCN(c2ccc(F)cc2)CC1)C1CC1` (stereo not given), for which the inhibition of mean fluorescence was -43% (inactive) and the inhibition of percent positive cells stood at 0.1%.

`O=C(Nc1ccc2c(c1)OCCO2)C(c1ccccc1)N1CCOCC1` (stereo not given): the inhibition of mean fluorescence is 9.5% (inactive) and the inhibition of percent positive cells was determined as 2.3%.

In the case of `O=C(O)c1cc([N+](=O)[O-])cc([N+](=O)[O-])c1Nc1ccc(Cl)cc1`, the inhibition of mean fluorescence was -16.3% (inactive) and the inhibition of percent positive cells was determined as 0.2%.

Consider `O=C(NCCN1CCN(C(=O)c2cc(F)c(F)cc2Cl)CC1)c1cc(F)c(F)cc1Cl`, for which the inhibition of mean fluorescence is -25.7% (inactive) and the inhibition of percent positive cells was -1.2%.

Take `Cc1ccc(S(=O)(=O)c2nnn3c2nc(Nc2ccc(C(C)C)cc2)c2ccccc23)cc1`: the inhibition of mean fluorescence was 12.6% (inactive) and the inhibition of percent positive cells is -1.7%.

As to `Cc1cc(C)cc(Nc2c(F)c(F)c(F)c(F)c2C(=O)O)c1`, the inhibition of mean fluorescence is 14% (inactive) and the inhibition of percent positive cells was -0.2%.

`Cc1ccc2occ(/C=C/C(=O)c3ccc(O)cc3)c(=O)c2c1`: the inhibition of mean fluorescence is -0.6% (inactive) and the inhibition of percent positive cells is -0.1%.

Regarding `CC1CCCN(C(C(=O)Nc2ccc3c(c2)OCO3)c2ccccc2)C1` (stereo not given), the inhibition of mean fluorescence was 81.5% (active) and the inhibition of percent positive cells was 81.9%.

Consider `Cc1cc(C)nc(Nc2ccc(Br)cc2C(=O)O)n1`, for which the inhibition of mean fluorescence is 17.1% (inactive) and the inhibition of percent positive cells was found to be 0.6%.

As to `O=C(Nc1ccc2c(c1)OCO2)C1CCN(Cc2cnn(-c3ccccc3)c2-n2cccc2)CC1`, the inhibition of mean fluorescence was -33.1% (inactive) and the inhibition of percent positive cells was -0.6%.

Consider `COc1ccc(C(=O)NCC(c2cccnc2)N2CCN(c3ccccc3F)CC2)cc1` (stereo not given), for which the inhibition of mean fluorescence was -7.6% (inactive) and the inhibition of percent positive cells is -0.9%.

As for `CC1CCCN(C(C(=O)NC2CCCC2)c2cc3c(cc2[N+](=O)[O-])OCO3)C1` (stereo not given), the inhibition of mean fluorescence was 14.5% (inactive) and the inhibition of percent positive cells was -1.7%.

Regarding `CC(C)c1ccc(NC(=O)C(c2ccc3c(c2)OCO3)N2CCCCC2)cc1` (stereo not given), the inhibition of mean fluorescence was 36.4% (active) and the inhibition of percent positive cells is -0.7%.

On to `N#Cc1c(NC(=O)COC(=O)c2c3c(nc4ccccc24)CCCC3)sc2c1CCCC2`, for which the inhibition of mean fluorescence is -13.5% (inactive) and the inhibition of percent positive cells is -0.1%.

Regarding `O=C(CN1CC(=O)Oc2ccccc21)Nc1ccc2c(c1)OCO2`, the inhibition of mean fluorescence is -25.8% (inactive) and the inhibition of percent positive cells was -0.2%.

Turning to `CCCCc1oc2ccccc2c1C(=O)c1ccc(O)cc1`, the inhibition of mean fluorescence is 84.9% (active) and the inhibition of percent positive cells was 43.2%.

Consider `Cc1ccc(Nc2c(C(=O)O)cc([N+](=O)[O-])cc2[N+](=O)[O-])cc1Cl`, for which the inhibition of mean fluorescence was -19.5% (inactive) and the inhibition of percent positive cells is -0.4%.

Regarding `Cc1ccc(C)c(S(=O)(=O)c2n[nH]n3c2nc(=O)c2sccc23)c1`, the inhibition of mean fluorescence was 35.2% (active) and the inhibition of percent positive cells was determined as 0%.

For `COc1ccc(Nc2nc3c(S(=O)(=O)c4ccc(C)cc4)nnn3c3ccccc23)cc1`, the inhibition of mean fluorescence was 4.9% (inactive) and the inhibition of percent positive cells was -0.8%.

Turning to `COc1ccc(S(=O)(=O)c2n[nH]n3c2nc(=O)c2ccccc23)cc1`, the inhibition of mean fluorescence is 34.1% (active) and the inhibition of percent positive cells was -1.8%.

With `CCOC(=O)c1oc2cccc(O)c2c1C`, the inhibition of mean fluorescence is 0.4% (inactive) and the inhibition of percent positive cells is -0.8%.

For the compound `CCOC(=O)c1c(-c2cc(Br)c(OC)c(Br)c2)oc2ccc(O)cc12`, the inhibition of mean fluorescence was -2.7% (inactive) and the inhibition of percent positive cells is -0.6%.

`COc1ccc(C(=O)NCC(c2cccnc2)N2CCN(c3ccccc3F)CC2)cc1OC` (stereo not given): the inhibition of mean fluorescence was -7.3% (inactive) and the inhibition of percent positive cells was -1.8%.

Source of the values: PubChem BioAssay AID1014 (NMMLSC, 2008).
